Bioassay records deposited in PubChem BioAssay by National Center for Advancing Translational Sciences (NCATS).
PI5P4Ka inh: inhibitors of human PI5P4K alpha | P48426 | PI5P4Kalpha enzyme, ADP-Glo luminescence, 60 min; hits give low values | max response, % | actives 1.2% (n = 330,000) | AID 652105; active = max response of -50% or lower; inconclusive = between -30% and -50%; inactive = -30% or higher; also: value at the top dose of about 77 µM; % is scaled to controls: 0 for no effect and ±100 for the full control effect
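ADP-Glo luminescence end-point read after a 60 min room-temperature kinase reaction of PI5P4Kalpha plus substrate, initiated with ATP at 5 microM final. Buffer: 0.038 M HEPES pH 7.4, EGTA, 0.1% CHAPS, 5% DMSO.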
Pol beta inh: inhibitors of human DNA polymerase beta | P06746 | Potency, µM (doses to about 114 µM), without a hit: at the highest dose activity change, negative = inhibition, usual class: inhibitors | actives 1.3% (n = 340,000) | Pol beta primer extension/strand displacement, fluorescence kinetic; also: potency is read from the fitted curve at half-maximal effect; % is scaled to controls: 0 for no effect and ±100 for the full control effect
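Homogeneous kinetic assay of primer extension and strand displacement by 10 nM Pol beta, preincubated 15 min at room temperature with compound before 50 nM substrate (final) was added. Read at 0 and 10 min; four-parameter Hill fit.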
WRN inhibitor: inhibitors of human WRN helicase. Q14191. WRN helicase unwinding, fluorescent forked duplex, kinetic. Potency, µM (series often up to 114 µM), for inactives: at the highest dose activity change, negative = inhibition, most hits filed as inhibitors. actives 0.46% (n = 360,000). AID 651768; also: potency is read from the fitted curve at half-maximal effect; % is scaled to controls: 0 for no effect and ±100 for the full control effect; nearly all actives have a fitted effect of over 55% in size
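WRN at 20 nM final was preincubated with compound for 15 min at room temperature; reaction started with 100 nM forked duplex oligonucleotide carrying fluorophore and quencher plus 2 mM ATP (final). Unwinding followed kinetically by red fluorescence (ex 525/em 598 nm).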
Pol kappa inh-1: blocks human DNA polymerase kappa activity. Q9UBT6. actives 0.53% (n = 400,000). Potency, µM (titrated, usually from 107 µM), for the others: at the highest dose activity, negative = inhibition, actives largely listed as inhibitors. purified Pol kappa, fluorescent DNA synthesis assay, 10 min; also: potency is read from the fitted curve at half-maximal effect; % is scaled to controls: 0 for no effect and ±100 for the full control effect
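Kinetic fluorescence screen: compound preincubated 15 min RT with 10 nM enzyme; 50 nM substrate (final) initiates; reads at 0/10 min.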
Pol eta inh-1: DNA polymerase eta (human) inhibition. Potency, µM (top dose mostly 114 µM), without a hit: at the highest dose activity change, negative = inhibition, hits mostly inhibitors. AID 588591. Q9Y253. actives 1.2% (n = 390,000). recombinant Pol eta, fluorescent DNA replication assay; also: potency is read from the fitted curve at half-maximal effect; % is scaled to controls: 0 for no effect and ±100 for the full control effect
Target sequence (Q9Y253 whole entry, looked up): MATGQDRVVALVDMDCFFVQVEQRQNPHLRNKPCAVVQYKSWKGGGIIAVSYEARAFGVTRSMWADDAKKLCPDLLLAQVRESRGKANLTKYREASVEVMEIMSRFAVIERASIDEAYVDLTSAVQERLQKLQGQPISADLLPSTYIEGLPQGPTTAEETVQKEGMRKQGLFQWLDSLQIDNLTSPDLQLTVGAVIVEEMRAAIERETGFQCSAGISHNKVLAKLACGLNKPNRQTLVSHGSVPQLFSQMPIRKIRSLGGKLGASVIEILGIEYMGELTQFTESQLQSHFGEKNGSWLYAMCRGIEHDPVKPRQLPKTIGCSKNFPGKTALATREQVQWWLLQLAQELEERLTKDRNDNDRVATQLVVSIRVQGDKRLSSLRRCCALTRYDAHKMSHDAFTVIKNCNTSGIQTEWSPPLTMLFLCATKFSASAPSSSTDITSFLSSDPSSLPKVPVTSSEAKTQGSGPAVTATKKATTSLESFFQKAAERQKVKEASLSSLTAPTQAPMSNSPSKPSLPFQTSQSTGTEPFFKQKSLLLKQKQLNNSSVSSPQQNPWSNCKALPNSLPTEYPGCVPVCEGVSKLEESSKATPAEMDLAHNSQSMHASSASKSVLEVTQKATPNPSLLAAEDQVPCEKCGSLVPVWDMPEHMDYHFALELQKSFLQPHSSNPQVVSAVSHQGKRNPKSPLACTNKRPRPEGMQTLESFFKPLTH
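Pol eta (10 nM) was preincubated with compounds for 15 min at room temperature, after which fluorescent replication substrate (50 nM final) was added to start the reaction. Fluorescence was read kinetically at 0 and 10 min.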
POLI inh: inhibitors of human DNA polymerase iota; actives 1% (n = 390,000); Pol iota fluorescent replication assay, 10 min; AID 588590; Potency, µM (series often up to 115 µM), inactives show at the top dose activity, negative = inhibition, hits mostly inhibitors; also: potency is read from the fitted curve at half-maximal effect
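Fluorescent replication assay read twice, at 0 min and 10 min after adding 50 nM (final) substrate. Enzyme (10 nM) and compounds were first incubated 15 min at room temperature; enzyme-free buffer wells were negative controls.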
TbPGK inh: validation of Trypanosoma brucei phosphoglycerate kinase inhibitors; shares compounds with Pol kappa inh-1; TbPGK coupled GAPDH assay, Kinase-Glo luminescence; Potency, µM (series often up to 57.5 µM), inactives show at the top dose activity change, negative = inhibition, most hits filed as inhibitors; actives 79% (n = 500); AID 686980; also: potency is read from the fitted curve at half-maximal effect; % is scaled to controls: 0 for no effect and ±100 for the full control effect; nearly all actives have a fitted effect of over 65% in size
Pol iota confirm: Confirm cherry-picked inhibitors of human polymerase iota. shares compounds with Pol kappa inh-1. Pol iota primer extension, TAMRA/BHQ fluorescence. Potency, µM, actives largely listed as inhibitors. actives 77% (n = 1,500). AID 720496; also: potency is read from the fitted curve at half-maximal effect
Pol kappa inh-2: confirmation of human DNA polymerase kappa inhibitors | Potency, µM, hits mostly inhibitors | AID 720501 | shares compounds with Pol eta inh-1 | actives 76% (n = 920) | purified Pol-kappa, fluorescent strand-displacement substrate; also: potency is read from the fitted curve at half-maximal effect
Pol eta inh-2: Pol eta (human) inhibition, cherry-pick confirmation; shares compounds with Pol eta inh-1; Pol eta primer extension, TAMRA/BHQ fluorescence, 10 min; Potency, µM, hits mostly inhibitors; actives 64% (n = 2,600); AID 720502; also: potency is read from the fitted curve at half-maximal effect
* = called active by the depositor; ? = inconclusive; · = no result shown; [ ] = another dose, or the depositor's remark. Sampled rows, rich in hits. Any-hit rate of the full collection: about 2.8%. Unless noted, calls follow the shape of the dose curve; as a rule, active = well fitted curve in the direction sought with a large enough effect; inconclusive = small, poorly fitted or top-dose-only effect, or another doubt; inactive = no such curve, though single readings can be large; an effect the other way counts as inactive or inconclusive.

SMILES	PI5P4Ka inh	Pol beta inh	WRN inhibitor	Pol kappa inh-1	Pol eta inh-1	POLI inh	Pol iota confirm	Pol eta inh-2	others
Cc1ccc(NC(=O)CSc2[nH]c(=O)ncc2C)cc1	·	19%	·	-5%[60.1 µM]	5%	1%	·	·
COc1ccc(C(=O)NCC(c2cccnc2)N2CCN(c3ccccc3F)CC2)cc1OC (stereo not given)	·	-21%	·	-7%	-9%	6%	·	·
O=C(O)C#CC(=O)O	·	·	·	5%	·	14%	·	·
O=C(N=Nc1c(O)[nH]c2ccccc12)c1cc(-c2cccs2)[nH]n1	-16	?	-30%	-30%	56µM*	?	67*	·	Pol kappa inh-2=?
CC(=O)NCCc1nc2cc(NC(=O)c3cccs3)ccc2n1C	2	7%	-2%	-14%	-24%	174%	·	·
CCc1ccc(NC(=O)Cn2nnc(C(=O)NCCc3ccccc3)c2N)cc1	·	-1%	·	-11%	-19%	-11%	·	·
Cc1ccc(-n2cccc2/C=C2/C(=N)N3C(=NC2=O)SN=C3S(C)(=O)=O)cc1Cl	-74*	28µM*	?	?	14µM*	22µM*	84*	?
Cc1cc2[nH]c3c(c[n+](C)c4ccccc34)c2cc1C	-16	1.3µM*	24%[11.6 µM]	25µM*	?	4.5µM*	15*	·
OCCN1CCN(C(c2ccccc2Cl)c2sc3nc(-c4ccco4)nn3c2O)CC1 (stereo not given)	·	24%	·	-9%[60.1 µM]	0%	?	·	·
CCCCOc1ccc(C(=O)N(Cc2ccco2)Cc2ccco2)cc1	·	22µM*	·	-37%	32µM*	?	67*	54*	Pol kappa inh-2=15*
O=C(O)c1ccc(Oc2nc3ccccc3s2)cc1	0	·	0%	-10%	-18%	21%	·	·
Cc1ccnc2nc(C(=O)Nc3nnc(-c4ccc(Cl)cc4)o3)nn12	0	?	-9%[11.6 µM]	?	?	?	42*	?
CC1=NN(c2ccccc2)C(=O)/C1=C/c1ccc(Cl)cc1	-4	-29%	3%[11.6 µM]	2%	-2%	?	·	·
COc1cc2c(cc1OC)C(=O)C(Br)CC2 (stereo not given)	-51*	·	50µM*	·	20µM*	·	67*	?
S=c1[nH]c2ccccc2n2c(=S)[nH]nc12	-29	5%	-12%	-13%	-3%	?	·	·
CCOC(=O)c1nc(Nc2ccc(C(=O)OCC(C)C)cc2)c2ccccc2n1	·	-22%	·	-17%	·	28%	·	·
O=C(CSc1nnc(SCc2ccccc2)s1)N/N=C/C=C\c1ccco1	-82*	7.1µM*	?	28µM*	20µM*	?	42*	43*
CCCCNC(=O)C1CCC(Cn2c(=O)c3sccc3n(CC(=O)N3CCCC3)c2=O)CC1 (stereo not given)	·	8%	·	23%	-18%	-6%	·	·
O=C1NC(=S)S/C1=C/c1ccc(N2CCOCC2)o1	-53*	14µM*	25µM*	?	?	79µM*	38*	76*	Pol kappa inh-2=84*
O=C1CCCC2=C1C(c1ccc(O)c(O)c1)c1c(ccc3ncccc13)N2 (stereo not given)	?	6.3µM*	-18%[11.6 µM]	?	25µM*	?	67*	?
COc1ccccc1OC(=O)c1cc2ccccc2oc1=O	0	11%	3%	-16%	-11%	21%	·	·
CC(C)c1ccc(NS(=O)(=O)c2cc(Br)cc3c2N(C(=O)C2CC2)CC3)cc1	·	18%	·	-7%	-21%	8%	·	·
CCCC(=O)Nc1nc(-c2ccc(Cl)s2)cs1	10	24%	0%	-2%	3%	15%	·	·
CCOC(=O)CSC1=Nc2ccccc2C2=NC(CCC(=O)NCc3ccccc3)C(=O)N12 (stereo not given)	·	13%	·	4%[60.1 µM]	0%	25%	·	·
CCOc1ccc(NC(=O)CSc2oc(-c3cccs3)nc2S(=O)(=O)c2ccc(Cl)cc2)cc1	·	13%	·	-17%	-24%	6%	·	·
SMILES	PI5P4Ka inh	Pol beta inh	WRN inhibitor	Pol kappa inh-1	Pol eta inh-1	POLI inh	Pol iota confirm	Pol eta inh-2	others
COc1ccc(/C=C2/SC(=S)N(c3ccc(S(=O)(=O)Nc4nccs4)cc3)C2=O)cc1	-67*	-22%	?	50µM*	25µM*	22µM*	?	67*
O=C1NC(=Nc2ccccc2)S/C1=C\c1ccccc1	-8	-1%	-4%	-9%	-12%	9%	·	·
CCCCCCc1c(C)c2ccc(OCC(=O)N[C@@H](Cc3ccccc3)C(=O)O)cc2oc1=O	1	14%	-7%	-6%	35µM*	0%	84*	?
Nc1nc(O)c(N=Nc2ccc(S(N)(=O)=O)cc2)c(=O)[nH]1	0	0%	-6%	-6%	-18%	151%	·	·
CC(C)n1c(=O)[nH]c2ccccc21	·	36%	-3%	-5%	-12%	19%	·	·
CCOC(=O)c1cc(-c2ccc(OC)cc2)n(CCC(=O)Nc2nc3ccc(OCC)cc3s2)c1C	·	0%	·	-11%[60.1 µM]	-9%	19%	·	·
COc1ccc(CCNC(=O)Cn2nc(C)n3c(cc4occc43)c2=O)cc1OC	·	1%	·	-9%	-11%	6%	·	·
COc1ccc(C)cc1-n1cnc2cc(C(=O)NC3CCCCCC3)ccc21	·	-6%	·	-2%[60.1 µM]	-17%	-1%	·	·
Cc1cc(/C=C2\SC(=S)NC2=O)c(C)[nH]1	-77*	22µM*	-9%[11.6 µM]	79µM*	20µM*	20µM*	?	76*
Cc1ccc(C(=O)Nc2ccc(S(=O)(=O)NC3=NCCCCC3)cc2)c(C)c1	2	·	-19%	2%	-18%	58%	·	·
